Source: PubChem BioAssay AID1159580 (chemical genetic matrix, 2015)
Out of some 5,500 compounds screened, about 2,000 (36%) were called active. Roughly 18% stayed inconclusive and do not appear here. Rule as the data show it: active = normalized growth mostly below about 0.91 (no sharp cut-off); inconclusive = no clear call, values can overlap the other calls; inactive = mostly above about 0.92. Some of the results follow.

Assay: chemical genetic growth profiling, strain panel (AID 1159580);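 also: tested at 20 µM; growth read once vehicle control cultures reached saturation at 30 °C; 1 = growth at the plate median or of vehicle wells; lower values mean less growth of the strain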
Conditions: S. cerevisiae deletion strains, growth OD

Measured: normalized growth

O=C(O)CCC(=O)C(=O)O
inactive: locus YAL013W, strain DEP1, hits give low values 1.01 | locus YBR021W, strain FUR4, hits give low values 1.01 | locus YBR229C, strain ROT2, hits give low values 1.01 | locus YCL029C, strain bik1, hits give low values 1.03 | locus YDL035C, strain GPR1, hits give low values 1.03 | locus YDL074C, strain BRE1, hits give low values 1.05 | locus YDL101C, strain DUN1, hits give low values 1.02 | locus YDL185W, strain tfp1, hits give low values 1.03 | locus YDL192W, strain arf1, hits give low values 1.05 | locus YDR101C, strain arx1, hits give low values 1.05 | locus YDR162C, strain NBP2, hits give low values 1.02 | locus YDR318W, strain mcm21, hits give low values 1.01 | locus YDR388W, hits give low values 1.02 | locus YDR502C, strain sam2, hits give low values 1.03 | locus YEL061C, strain CIN8, hits give low values 1.01 | locus YER110C, hits give low values 1.03 | locus YER155C, strain BEM2, hits give low values 1 | locus YER167W, strain BCK2, hits give low values 1.01 | locus YGL078C, strain dbp3, hits give low values 1.02 | locus YGL086W, strain mad1, hits give low values 1 | locus YGL248W, strain PDE1, hits give low values 1.01 | locus YGR135W, strain pre9, hits give low values 0.987 | locus YGR229C, strain SMI1, hits give low values 1.03 | locus YGR252W, strain gcn5, hits give low values 0.942 | locus YHR030C, strain SLT2, hits give low values 1.01 | locus YHR079C, strain IRE1 (second series), hits give low values 1.03 | locus YHR094C, strain hxt1, hits give low values 1.01 | locus YHR129C, strain ARP1, hits give low values 1.02 | locus YHR200W, strain rpn10, hits give low values 1 | locus YIL066C, strain RNR3, hits give low values 1.01 | locus YIL073C, strain SPO22, hits give low values 1.07 | locus YIL125W, strain kgd1, hits give low values 1.02 | locus YIR030C, strain dcg1, hits give low values 1.03 | locus YJL095W, strain BCK1, hits give low values 1.02 | locus YJL134W, strain LCB3, hits give low values 1 | locus YJL168C, strain set2, hits give low values 1.01 | locus YJL187C, strain SWE1 (second series), hits give low values 1.02 | locus YJR043C, strain POL32, hits give low values 1.01 | locus YJR075W, strain HOC1, hits give low values 1 | locus YKL009W, strain mrt4, hits give low values 1.05 | locus YKL068W, hits give low values 1.01 | locus YKL085W, strain MDH1 (second series), hits give low values 1.01 | locus YKL085W, strain MDH1, hits give low values 1.01 | locus YKL190W, strain CNB1, hits give low values 1.01 | locus YKR001C, strain vps1, hits give low values 1.05 | locus YLR039C, strain RIC1, hits give low values 1.05 | locus YLR058C, strain SHM2, hits give low values 1.01 | locus YLR102C, strain apc9, hits give low values 1.01 | locus YLR262C, strain YPT6, hits give low values 1.05 | locus YLR268W, strain sec22, hits give low values 1.03 | locus YLR330W, strain CHS5, hits give low values 1.01 | locus YLR342W, strain FKS1 (second series), hits give low values 1.01 | locus YLR371W, strain rom2, hits give low values 1.01 | locus YLR418C, strain cdc73, hits give low values 1.02 | locus YML016C, strain PPZ1, hits give low values 1.01 | locus YML032C, strain rad52, hits give low values 0.995 | locus YML124C, strain tub3, hits give low values 1.02 | locus YMR078C, strain ctf18, hits give low values 1.03 | locus YMR223W, strain ubp8, hits give low values 1 | locus YMR307W, strain GAS1, hits give low values 1.05 | locus YNL067W, strain RPL9B, hits give low values 1.01 | locus YNL128W, strain TEP1, hits give low values 1.04 | locus YNL233W, strain BNI4, hits give low values 1.01 | locus YNL250W, strain rad50, hits give low values 1.03 | locus YNL271C, strain bni1, hits give low values 1.04 | locus YNL298W, strain CLA4, hits give low values 1.01 | locus YNL307C, strain MCK1, hits give low values 1.04 | locus YNR052C, strain pop2, hits give low values 1.02 | locus YOL012C, strain htz1 0.918 | locus YOL147C, strain pex11, hits give low values 1.02 | locus YOR061W, strain CKA2, hits give low values 1.01 | locus YOR069W, strain VPS5, hits give low values 1 | locus YOR136W, strain idh2, hits give low values 1.02 | locus YOR144C, strain elg1, hits give low values 1.02 | locus YOR184W, strain ser1, hits give low values 1.02 | locus YOR316C, strain cot1, hits give low values 1.02 | locus YPR119W, strain clb2, hits give low values 1.02 | locus YPR141C, strain kar3, hits give low values 1.02 | locus YPR163C, strain tif3, hits give low values 1.03 | locus YPR167C, strain met16, hits give low values 1.05 | strain wtn01, hits give low values 1.02
